Tau fibril FP = qHTS for Inhibitors of Tau Fibril Formation, Fluorescence Polarization; Potency, µM (highest dose often 57.7 µM), for inactives: at the top dose activity, negative = inhibition, hits mostly inhibitors; 280,000 compounds, 0.39% hits; K18 P301L tau heparin fibrillization, Alexa594 FP, 6 h; AID 1468, 2008; Microtubule-associated protein tau (Homo sapiens), P10636; further: on the % scale 0 is the no-effect control and ±100 the full control effect; nearly all actives have a fitted effect of over 55% in size
Target sequence (P10636 561-689 P618L limits assumed): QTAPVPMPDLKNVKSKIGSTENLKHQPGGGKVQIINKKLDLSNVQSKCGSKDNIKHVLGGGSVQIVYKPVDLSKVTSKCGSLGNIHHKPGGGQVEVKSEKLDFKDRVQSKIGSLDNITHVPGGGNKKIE
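Compound effects on tau fibrillization are measured by Alexa 594 fluorescence polarization (ex 555, em 632 nm). K18 P301L tau is used at 15 uM with 0.24 uM labeled tracer, and 20 uM heparin induces aggregation over 6 hr at 37 C.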
Tau fibril ThT = qHTS for Inhibitors of Tau Fibril Formation, Thioflavin T Binding. Microtubule-associated protein tau (Homo sapiens), P10636. recombinant tau K18 P301L, heparin-induced fibrillization, ThT fluorescence. Potency, µM (titrated, usually from 57.4 µM), for inactives: at the top dose activity, negative = inhibition, usual class: inhibitors. 270,000 compounds, 2.1% hits. AID 1460, 2008; further: on the % scale 0 is the no-effect control and ±100 the full control effect; nearly all actives have a fitted effect of over 55% in size
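ThT emission at 510 nm, taken 1 hr after adding 30 uM dye, quantifies aggregates formed when 20 uM heparin acts on human tau K18 P301L for 6 hr at 37 C.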
HTT aggregate = qHTS Multiplex Assay to Identify Dual Action Probes in a Cell Model of Huntington: Aggregate Formation (GFP); PC12 HttQ103-GFP aggregates, Acumen cytometry, 40 h; Potency, µM (series often up to 46.1 µM), for the others: top-dose activity change, negative = inhibition, actives largely listed as inhibitors; 220,000 compounds, 1.1% hits; further: on the % scale 0 is the no-effect control and ±100 the full control effect; nearly all actives have a fitted effect of over 60% in size
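PC12 cells stably carrying ecdysone-inducible HTT exon 1 Q103–GFP were induced with tebufenozide (100 nM final) and treated with library compounds in titration. GFP aggregates in lysates were counted by laser scanning cytometry.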
Tau fluor cs = Counterscreen qHTS for Inhibitors of Tau Fibril Formation, Fluorescence Polarization. tau K18 P301L Alexa594 fluorescence, heparin fibrillization. Potency, µM (series often up to 57.7 µM), without a hit: at the top dose activity change, negative = decrease. 280,000 compounds, 0.93% hits; further: on the % scale 0 is the no-effect control and ±100 the full control effect; nearly all actives have a fitted effect of over 55% in size
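Human tau K18 P301L (15 uM unlabeled, 0.24 uM Alexa 594-labeled) in 100 mM sodium acetate pH 7 with 20 uM heparin, 6 hr at 37 C. ThT 30 uM added, 1 hr ambient; Alexa 594 FP and total fluorescence read at 555/632 nm.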
HTT cytoprotect = qHTS Multiplex Assay to Identify Dual Action Probes in a Cell Model of Huntington: Cytoprotection (ATP); 230,000 compounds, 0.14% hits; AID 1471, 2008; Potency, µM (doses to about 56.4 µM), without a hit: cytoprotection (ATP increase), most hits filed as activators; PC12 HTT-Q103 induced, cytoprotection, ATP luminescence, 40 h; further: % of control where 0% means no effect; nearly all actives have a fitted effect of over 45% in size
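PC12 cells with ecdysone-inducible HTT exon 1 Q103-GFP, induced with 100 nM tebufenozide and co-treated with library compounds in a dose series (1536-well, 1500 cells/well). Cytoprotection read as ATP content by ATPlite luminescence.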
Active calls of the source: *; [ ] = another dose, or the depositor's remark. Compounds with a hit are over-represented: about 3.7% of the library has one in this group of screens. The call rests on the fitted dose curve; in most records, active means well fitted curve in the direction sought with a large enough effect; inconclusive means small, poorly fitted or top-dose-only effect, or another doubt; inactive means no such curve, though single readings can be large; an effect the other way counts as inactive or inconclusive. Potency means the concentration at half of the fitted maximal effect.

What do the screens show for `O=C1C(NS(=O)(=O)c2ccccc2)=C(N2CCN(c3ccc(F)cc3)CC2)C(=O)c2ccccc21`?
Tau fibril FP: -12.1%; Tau fibril ThT: 6.31µM*; HTT aggregate: 9.3%[9.22 µM]; Tau fluor cs: 10µM*[quencher]; HTT cytoprotect: 12.1%[10 µM]

What do the screens show for `CN1CC(O)C2=CC(=O)C(=O)C=C21` (stereo not given)?
Tau fibril FP: 12.6µM*; Tau fibril ThT: 3.16µM*; Tau fluor cs: 5.62µM*[quencher]; HTT cytoprotect: -58.8%

How did COc1cc(SC)ccc1C(=O)NCCOc1c(C)cc(C)cc1C do in these assays?
Tau fibril FP: -5.9%; Tau fibril ThT: 15.8µM*; HTT aggregate: 2.5%; Tau fluor cs: -19.6%; HTT cytoprotect: -40.0%

How did O=C1/C(=C/c2cccc(Cl)c2)CSc2sccc21 do in these assays?
Tau fibril FP: -1.6%; Tau fibril ThT: -16.9%; HTT aggregate: -11.6%[9.22 µM]; Tau fluor cs: -29.0%; HTT cytoprotect: 0.8%[10 µM]

What do the screens show for `Cc1ccc2occ(CC(=O)Nc3ccc(Cl)c(C(F)(F)F)c3)c2c1`?
Tau fibril FP: 14.1µM*; Tau fibril ThT: -0.4%; Tau fluor cs: inconclusive

How did Cc1ncc(CC(=O)n2cc(C(=O)c3cc(F)ccc3O)cn2)s1 do in these assays?
Tau fibril FP: -3.9%; Tau fibril ThT: -10.1%; HTT aggregate: -13.1%; Tau fluor cs: -6.9%; HTT cytoprotect: -12.6%

Results for Cn1c(=O)c2c(nc(CN3CCN(c4ccccc4F)CC3)n2Cc2ccc(F)cc2)n(C)c1=O ?
Tau fibril FP: -6.0%; Tau fibril ThT: inconclusive; Tau fluor cs: -17.8%

How did Cc1ccc(C)c(S(=O)(=O)NCc2ccncc2)c1 do in these assays?
Tau fibril FP: 12.1%; Tau fibril ThT: 2.5%; HTT aggregate: 10µM*; Tau fluor cs: 6.8%; HTT cytoprotect: -15.1%

How did N#Cc1ncc(-c2ccc3c(c2)OCCOCCOCCOCCO3)nc1C#N do in these assays?
Tau fibril FP: inconclusive; Tau fibril ThT: 20µM*; HTT aggregate: 15.7%[9.22 µM]; Tau fluor cs: -20.6%; HTT cytoprotect: 13.0%[10 µM]

What do the screens show for `Cc1cc(C(C)(C)C)cc(CNC2CCCCC2)c1O`?
HTT cytoprotect: -1.9%[10 µM]

What do the screens show for `O=C(Nc1ccc(Cl)c(C(F)(F)F)c1)C1CCN(S(=O)(=O)c2cccc3nonc23)CC1`?
Tau fibril FP: inconclusive; Tau fibril ThT: 1.8%; Tau fluor cs: inconclusive

What do the screens show for `O=c1n(Cc2ccc([N+](=O)[O-])cc2)c2ccccc2c2nc(-c3ccccc3)nn12`?
Tau fibril FP: 3.2%; Tau fibril ThT: -17.8%; Tau fluor cs: -18.9%

What do the screens show for `COc1ccccc1/C=C/C(C)=O`?
Tau fibril FP: -6.3%; Tau fibril ThT: -9.6%; HTT aggregate: -5.7%; Tau fluor cs: -3.2%

How did CC(Cc1cccs1)NC(=O)Nc1ccc(Cl)c(Cl)c1 (stereo not given) do in these assays?
Tau fibril FP: 25.1µM*; Tau fibril ThT: -3.5%; HTT aggregate: -18.6%[9.22 µM]; Tau fluor cs: inconclusive; HTT cytoprotect: -51.0%

What do the screens show for `C[C@](Cc1ccc(O)c(O)c1)(NN)C(=O)O`?
HTT cytoprotect: -31.0%[1.9 µM]

What do the screens show for `CC(C)Oc1cc2oc(=O)c3c(c2cc1Cl)CCC3`?
Tau fibril FP: 2.9%; Tau fibril ThT: 0.0%; HTT aggregate: 13.5%; Tau fluor cs: 0.5%; HTT cytoprotect: 10.4%

What do the screens show for `Cc1cc(N2CCCCC2)nc2ccc(NC(=O)/C=C/c3ccccc3Cl)cc12`?
Tau fibril FP: 9.8%; Tau fibril ThT: 4.47µM*; Tau fluor cs: 10µM*[quencher]

Results for CCC(Cl)CC(Cl)C(Cl)C(Cl)C(Cl)C(C)Cl (stereo not given) ?
HTT cytoprotect: 6.3%

What do the screens show for `CCOc1ccc(Nc2nc(N)c([N+](=O)[O-])c(NCc3ccccc3)n2)cc1`?
Tau fibril FP: 14.4%; Tau fibril ThT: inconclusive; HTT aggregate: 10.4%[9.22 µM]; Tau fluor cs: 14.1µM*[quencher]; HTT cytoprotect: 24.4%[10 µM]

How did COC(=O)C1=C(C)N(Cc2ccccc2)[C@]23O[C@](C(=O)OC)(C(=O)N2C1c1ccccc1)C1CCOC(=O)C13 (stereo not given in full) do in these assays?
Tau fibril FP: -9.9%[11.6 µM]; Tau fibril ThT: -11.6%[11.5 µM]; Tau fluor cs: -12.5%[11.6 µM]; HTT cytoprotect: 10.5%[10 µM]

Results for COc1ccccc1-n1c(=O)oc2ccc(Cl)cc2c1=O ?
Tau fibril FP: 5.1%; Tau fibril ThT: inconclusive; HTT aggregate: 7.08µM*; Tau fluor cs: -15.0%; HTT cytoprotect: -88.2%[0.074 µM]

Results for N#C/C(=C/c1ccc(N2CCCC2)c([N+](=O)[O-])c1)c1nc2ccccc2[nH]1 ?
Tau fibril FP: -12.5%; Tau fibril ThT: 2.51µM*; HTT aggregate: 4.3%; Tau fluor cs: inconclusive; HTT cytoprotect: -35.6%

How did Cc1ccc(-n2c(-c3ccccc3)c[n+]3c2CCc2ccccc2-3)c(C)c1 do in these assays?
Tau fibril FP: -0.1%; Tau fibril ThT: -1.8%; HTT aggregate: 3.16µM*; Tau fluor cs: 7.2%; HTT cytoprotect: -75.2%

Results for COC(=O)C(C(C)=O)C1=C/C(=N\S(=O)(=O)c2ccc(C)cc2)c2ccccc2C1=O (stereo not given) ?
Tau fibril FP: inconclusive; Tau fibril ThT: 31.6µM*; HTT aggregate: 13.9%; Tau fluor cs: inconclusive; HTT cytoprotect: -18.2%

What do the screens show for `Cc1ccc(C2CC(=O)Nc3cc4c(cc32)OCCO4)cc1Br` (stereo not given)?
Tau fibril FP: -2.2%; Tau fibril ThT: 0.5%; Tau fluor cs: -8.7%

Results for Cc1ccc(NC(=O)C2CCCN(S(=O)(=O)c3cccs3)C2)c(C)c1 (stereo not given) ?
Tau fibril FP: -2.4%; Tau fibril ThT: -13.5%; Tau fluor cs: -12.3%

How did CC(=O)Nc1ccc(NC(=O)C2CCN(S(=O)(=O)c3ccc4c(c3)CCCC(=O)N4)CC2)cc1 do in these assays?
Tau fibril FP: -11.5%; Tau fibril ThT: -11.4%; Tau fluor cs: -11.1%

How did COc1cccc(C(=O)NC(=S)Nc2ccc(N(C)C)cc2)c1 do in these assays?
Tau fibril FP: 5.0%; Tau fibril ThT: 7.94µM*; HTT aggregate: inconclusive; Tau fluor cs: inconclusive; HTT cytoprotect: 2.7%[10 µM]

What do the screens show for `NS(=O)(=O)c1ccc(N/N=C/c2cn(-c3ccccc3)nc2-c2cccs2)cc1`?
Tau fibril FP: -11.1%; Tau fibril ThT: 15.8µM*; HTT aggregate: -22.7%; Tau fluor cs: 12.6µM*[quencher]; HTT cytoprotect: -14.5%[10 µM]

Assay outcomes: PubChem BioAssay, National Center for Advancing Translational Sciences (NCATS)
